In PubChem BioAssay (NCATS):
Results filed as inconclusive are left out. Active and inactive are the calls of the source. Calls follow the shape of the dose curve; as a rule, active = well fitted curve in the direction sought with a large enough effect; inconclusive = small, poorly fitted or top-dose-only effect, or another doubt; inactive = no such curve, though single readings can be large; an effect the other way counts as inactive or inconclusive.

Tests used:
NIH3T3 = experiment: qHTS assay to identify novel small-molecules to repurpose for Merkel cell carcinoma treatment (AID 1296009); conditions: MCC and control cell lines, CellTiter-Glo viability, 72 h; at 44.8 µM (top of the series) unless noted; also: nearly all actives have a fitted effect of over 60% in size
How it was run: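 Cells were incubated with compound for 72 hr at 37 degree celsius before CellTiter-Glo addition. Luminescence was normalized with no-cell wells as full cytotoxicity and DMSO as baseline.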

C33A = experiment: Primary qHTS to identify gynecologic anti-cancer compounds using libraries of approved drugs and bioactive compounds (AID 1345084); conditions: Gynecologic cancer cell panel viability, ATPlite luminescence, 48 h; series mostly up to 57.5 µM; also: % is scaled to controls: 0 for no effect and ±100 for the full control effect; nearly all actives have a fitted effect of over 55% in size
How it was run: (§1)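 ATP-based viability (ATPlite), 1,000 cells/well, 16 h pre-incubation, 48 h compound at 37 C, 5% CO2, 15 min RT before read.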

CAOV3 = experiment: as above; conditions: Gynecologic cancer cell panel viability, ATPlite luminescence, 48 h; series mostly up to 57.5 µM
How it was run: as §1

CASKI = experiment: as above; conditions: Gynecologic cancer cell panel viability, ATPlite luminescence, 48 h; series mostly up to 57.5 µM
How it was run: as §1

Es-2 = experiment: as above; conditions: Gynecologic cancer cell panel viability, ATPlite luminescence, 48 h; series mostly up to 57.5 µM
How it was run: as §1

HeLa = experiment: as above; conditions: Gynecologic cancer cell panel viability, ATPlite luminescence, 48 h; series mostly up to 57.5 µM
How it was run: as §1

Hek293T = experiment: as above; conditions: Gynecologic cancer cell panel viability, ATPlite luminescence, 48 h, control line for the selectivity index; series mostly up to 57.5 µM
How it was run: as §1

JEG-3 = experiment: as above; conditions: Gynecologic cancer cell panel viability, ATPlite luminescence, 48 h; series mostly up to 57.5 µM
How it was run: as §1

OV90 = experiment: as above; conditions: Gynecologic cancer cell panel viability, ATPlite luminescence, 48 h; series mostly up to 57.5 µM
How it was run: as §1

PA-1 = experiment: as above; conditions: Gynecologic cancer cell panel viability, ATPlite luminescence, 48 h; series mostly up to 57.5 µM
How it was run: as §1

SKOV3 = experiment: as above; conditions: Gynecologic cancer cell panel viability, ATPlite luminescence, 48 h; series mostly up to 57.5 µM
How it was run: as §1

Tov112D = experiment: as above; conditions: Gynecologic cancer cell panel viability, ATPlite luminescence, 48 h; series mostly up to 57.5 µM
How it was run: as §1

Tov-21-G = experiment: as above; conditions: Gynecologic cancer cell panel viability, ATPlite luminescence, 48 h; series mostly up to 57.5 µM
How it was run: as §1

CN(C)CC(c1ccc(O)cc1)C1(O)CCCCC1 (stereo not drawn)
inactive: outcome (NIH3T3) | Potency (C33A) | Potency (CAOV3) | outcome (CASKI) | Potency (Es-2) | Potency (HeLa) | Potency (Hek293T) | Potency (JEG-3) | Potency (OV90) | Potency (PA-1) | Potency (SKOV3) | Potency (Tov112D)

C=C1CCC2(OC1)OC1CC3C4CC=C5CC(O)CC(O[C@@H]6OC[C@H](OC(=O)C(O)C(C)CC)[C@H](O)[C@H]6O[C@@H]6O[C@@H](C)[C@H](O)[C@@H](O)[C@H]6O)C5(C)C4CCC3(C)C1C2C (stereo partly drawn)
inactive: outcome (NIH3T3) inactive [at 9.27 µM] | activity change, negative = cytotoxicity (C33A) 4.8% [at 11.6 µM] | activity change, negative = cytotoxicity (CAOV3) 21.8% [at 11.6 µM] | activity change, negative = cytotoxicity (CASKI) 19.8% [at 11.6 µM] | activity change, negative = cytotoxicity (Es-2) -3.44% [at 11.6 µM] | activity change, negative = cytotoxicity (HeLa) 13.3% [at 11.6 µM] | activity change, negative = cytotoxicity (Hek293T) 16.6% [at 11.6 µM] | activity change, negative = cytotoxicity (JEG-3) 16.8% [at 11.6 µM] | activity change, negative = cytotoxicity (OV90) -4.79% [at 11.6 µM] | activity change, negative = cytotoxicity (PA-1) -0.0668% [at 11.6 µM] | activity change, negative = cytotoxicity (SKOV3) 6.52% [at 11.6 µM] | activity change, negative = cytotoxicity (Tov-21-G) 15.3% [at 11.6 µM] | activity change, negative = cytotoxicity (Tov112D) 19.2% [at 11.6 µM]

O=C(C[C@@H]1C(C(=O)O)=CO[C@@H](O[C@@H]2O[C@H](CO)[C@@H](O)[C@H](O)[C@H]2O)/C1=C\CO)OCCc1ccc(O)cc1
inactive: outcome (NIH3T3) inactive [at 17.4 µM] | Potency (C33A) | Potency (CAOV3) | outcome (CASKI) | Potency (Es-2) | Potency (HeLa) | Potency (Hek293T) | Potency (JEG-3) | Potency (OV90) | Potency (PA-1) | Potency (SKOV3) | Potency (Tov-21-G) | Potency (Tov112D)

CC(=O)O[C@@H]1C(=O)C(C)=C(CCC(C)CC(=O)O)[C@@]2(C)CCCC(C)(C)C12 (stereo partly drawn)
inactive: outcome (NIH3T3) | Potency (C33A) | Potency (CAOV3) | outcome (CASKI) | Potency (Es-2) | Potency (HeLa) | Potency (Hek293T) | Potency (JEG-3) | Potency (OV90) | Potency (PA-1) | Potency (SKOV3) | Potency (Tov-21-G) | Potency (Tov112D)

CC1(C)CC[C@]2(C(=O)O[C@@H]3O[C@H](CO)[C@@H](O)[C@H](O)[C@H]3O)CC[C@]3(C)C(=CCC4[C@@]5(C)C[C@@H](O)[C@H](O)[C@@](C)(CO)C5[C@H](O)C[C@]43C)C2[C@@H]1O (stereo partly drawn)
inactive: outcome (NIH3T3) inactive [at 17.4 µM] | Potency (C33A) | Potency (CAOV3) | outcome (CASKI) | Potency (Es-2) | Potency (HeLa) | Potency (Hek293T) | Potency (JEG-3) | Potency (OV90) | Potency (PA-1) | Potency (SKOV3) | Potency (Tov-21-G) | Potency (Tov112D)

O=C(OC[C@H]1O[C@@H](Oc2ccccc2CO)[C@H](O)[C@@H](O)[C@@H]1O)c1ccccc1
inactive: outcome (NIH3T3) | Potency (C33A) | Potency (CAOV3) | outcome (CASKI) | Potency (Es-2) | Potency (HeLa) | Potency (Hek293T) | Potency (JEG-3) | Potency (OV90) | Potency (PA-1) | Potency (SKOV3) | Potency (Tov-21-G) | Potency (Tov112D)

Cc1nc2cc(-c3cc(F)cc(C#N)c3)ccc2s1
inactive: outcome (NIH3T3) | Potency (C33A) | Potency (CAOV3) | outcome (CASKI) | Potency (Es-2) | Potency (HeLa) | Potency (Hek293T) | Potency (JEG-3) | Potency (OV90) | Potency (PA-1) | Potency (SKOV3) | Potency (Tov-21-G) | Potency (Tov112D)

CC(C)[C@@H](C(=O)O)N1Cc2c(cc(O)c3c2O[C@]2(C3)[C@H](C)CCC3C(C)(C)[C@H](O)[C@H](O)C[C@@]32C)C1=O (stereo partly drawn)
inactive: outcome (NIH3T3) inactive [at 17.4 µM] | Potency (C33A) | Potency (CAOV3) | outcome (CASKI) | Potency (Es-2) | Potency (HeLa) | Potency (Hek293T) | Potency (JEG-3) | Potency (OV90) | Potency (PA-1) | Potency (SKOV3) | Potency (Tov-21-G) | Potency (Tov112D)

CC(/C=C/C=C(\C)C(=O)O[C@@H]1O[C@H](CO[C@@H]2O[C@H](CO)[C@@H](O)[C@H](O)[C@H]2O)[C@@H](O)[C@H](O)[C@H]1O)=C\C=C\C=C(C)\C=C\C=C(/C)C(=O)O[C@@H]1C[C@](O)(C(=O)O)C[C@@H](O)[C@H]1OC(=O)/C=C/c1ccc(O)c(O)c1
inactive: outcome (NIH3T3) inactive [at 9.27 µM] | activity change, negative = cytotoxicity (C33A) 17.9% [at 11.6 µM] | activity change, negative = cytotoxicity (CAOV3) -20% [at 11.6 µM] | activity change, negative = cytotoxicity (CASKI) 21.7% [at 11.6 µM] | activity change, negative = cytotoxicity (Es-2) 1.04% [at 11.6 µM] | activity change, negative = cytotoxicity (HeLa) 2.81% [at 11.6 µM] | activity change, negative = cytotoxicity (Hek293T) -2.06% [at 11.6 µM] | activity change, negative = cytotoxicity (JEG-3) 7.27% [at 11.6 µM] | activity change, negative = cytotoxicity (OV90) 8.2% [at 11.6 µM] | activity change, negative = cytotoxicity (PA-1) -12.7% [at 11.6 µM] | activity change, negative = cytotoxicity (SKOV3) 3.61% [at 11.6 µM] | activity change, negative = cytotoxicity (Tov-21-G) 0.602% [at 11.6 µM] | activity change, negative = cytotoxicity (Tov112D) -1.9% [at 11.6 µM]

O=C(CCc1ccccc1)c1c(O)c([C@@H]2O[C@H](CO)[C@@H](O)[C@H](O)[C@H]2O)c(O)c([C@@H]2O[C@H](CO)[C@@H](O)[C@H](O)[C@H]2O)c1O
inactive: outcome (NIH3T3) inactive [at 17.4 µM] | Potency (C33A) | Potency (CAOV3) | outcome (CASKI) | Potency (Es-2) | Potency (HeLa) | Potency (Hek293T) | Potency (JEG-3) | Potency (OV90) | Potency (PA-1) | Potency (SKOV3) | Potency (Tov-21-G) | Potency (Tov112D)

NC(N)=NCCC[C@H](NC(=O)c1sccc1NS(=O)(=O)c1cccc2nsnc12)C(=O)O
inactive: outcome (NIH3T3) | Potency (C33A) | Potency (CAOV3) | outcome (CASKI) | Potency (Es-2) | Potency (HeLa) | Potency (Hek293T) | Potency (JEG-3) | Potency (OV90) | Potency (PA-1) | Potency (SKOV3) | Potency (Tov-21-G) | Potency (Tov112D)

NC(Cc1c[nH]c2ccc(O)cc12)C(=O)O (stereo not drawn)
inactive: outcome (NIH3T3) | Potency (C33A) | Potency (CAOV3) | outcome (CASKI) | Potency (Es-2) | Potency (HeLa) | Potency (Hek293T) | Potency (JEG-3) | Potency (OV90) | Potency (PA-1) | Potency (SKOV3) | Potency (Tov-21-G) | Potency (Tov112D)

CC(=O)OC1C(C)C2C(OC3OC(CO)C(O)C(O)C3O)OC=C(C(=O)O)C2C1OC(=O)c1ccccc1 (stereo not drawn)
inactive: outcome (NIH3T3) inactive [at 17.4 µM] | Potency (C33A) | Potency (CAOV3) | outcome (CASKI) | Potency (Es-2) | Potency (HeLa) | Potency (Hek293T) | Potency (JEG-3) | Potency (OV90) | Potency (PA-1) | Potency (SKOV3) | Potency (Tov-21-G) | Potency (Tov112D)

CC(C)CC(=O)OC[C@@]1(O)C[C@@]23CC[C@H]4[C@@](C)(CCC[C@@]4(C)C(=O)O)[C@@H]2CC[C@@H]1C3
inactive: outcome (NIH3T3) inactive [at 17.4 µM] | Potency (C33A) | Potency (CAOV3) | outcome (CASKI) | Potency (Es-2) | Potency (HeLa) | Potency (Hek293T) | Potency (JEG-3) | Potency (OV90) | Potency (PA-1) | Potency (SKOV3) | Potency (Tov-21-G) | Potency (Tov112D)

O=C(COCC(=O)N1CCN(C(c2ccccc2)c2ccccc2)CC1)Nc1ccc(Cl)cc1C(=O)O
inactive: outcome (NIH3T3) | Potency (C33A) | Potency (CAOV3) | outcome (CASKI) | Potency (Es-2) | Potency (HeLa) | Potency (Hek293T) | Potency (JEG-3) | Potency (OV90) | Potency (PA-1) | Potency (Tov-21-G) | Potency (Tov112D)
